Screening data as filed in PubChem BioAssay.
Only some compounds are listed: those with a hit (about 4.7% of all), similar ones and a draw of the others.
D1 antagonist: Antagonist of Human D 1 Dopamine Receptor: qHTS. activity change, negative = inhibition, % at 10 µM. HEK293 TREx D1 cells, calcium flux, dopamine EC80; active compounds read low. hit rate 3.2% among 360,000. AID 504652, 2011; in the data active means activity change below about -30%
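Allosteric or orthosteric antagonism assessed as attenuation of the calcium response to EC80 dopamine, added 180 s after compound, in induced HEK293 Trex D1 cells loaded with no-wash calcium dye.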
D1 agonist: Allosteric Agonists of the Human D1 Dopamine Receptor: qHTS. hit rate 1% among 360,000. AID 504660, 2011. HEK293 T-REx D1 cells, calcium flux, agonist mode. activation, % at 2 µM. D(1A) dopamine receptor (Homo sapiens), P21728
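Inducible HEK293 T-REx D1 cells, force-coupled to calcium signalling, were plated at 4000 cells/well with tetracycline and held overnight at 30 C. After no-wash calcium dye loading, compound-evoked calcium rise over 180 s flagged agonists.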
TRHR agonist: qHTS for Small Molecule Agonists and Allosteric Enhancers of Human TRH Receptor: Primary Screen for Agonists; AID 493084, 2011; activation, % at 2 µM; hit rate 0.18% among 360,000; TRHR cells, calcium flux fluo-8, FDSS agonist mode; Thyrotropin-releasing hormone receptor (Homo sapiens), P34981
Target sequence (P34981 whole entry, looked up): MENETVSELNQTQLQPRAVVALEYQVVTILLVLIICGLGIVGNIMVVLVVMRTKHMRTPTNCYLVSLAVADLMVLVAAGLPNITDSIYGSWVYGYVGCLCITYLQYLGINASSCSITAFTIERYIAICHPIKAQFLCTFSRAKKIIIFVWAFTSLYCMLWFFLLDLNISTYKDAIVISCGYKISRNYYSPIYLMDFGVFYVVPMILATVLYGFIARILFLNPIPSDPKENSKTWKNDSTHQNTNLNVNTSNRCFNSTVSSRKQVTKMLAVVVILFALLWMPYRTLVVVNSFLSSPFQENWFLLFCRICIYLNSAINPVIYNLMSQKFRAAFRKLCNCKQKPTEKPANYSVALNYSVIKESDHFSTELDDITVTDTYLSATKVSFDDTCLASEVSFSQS
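Fluo-8-loaded TRHR cells; 10 s baseline, compound added, kinetic Ca2+ fluorescence read 1/s, agonist mode.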
TRHR enhancer: qHTS for Small Molecule Agonists and Allosteric Enhancers of Human TRH Receptor: Primary Screen for Enhancers. enhancement, % at 2 µM. hit rate 0.66% among 360,000. AID 493056, 2011. Thyrotropin-releasing hormone receptor (Homo sapiens), P34981. TRHR cells, fluo-8 calcium fluorescence, EC20 TRH enhancement; in the data active means enhancement above about 30%
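Enhancer read-out: after compound pinning and an initial kinetic agonist-mode read, an EC20 of TRH (10 nM final) was injected and fluo-8 calcium signal (Ex 480/Em 530) followed at 1 s/cycle for 100 cycles in TRHR-expressing cells.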
D1 PAM: Potentiators of Human D1 Dopamine Receptor: qHTS; hit rate 0.036% among 360,000; HEK293 TREx D1 cells, calcium flux, dopamine EC20 potentiation; AID 504651, 2011; potentiation, % at 10 µM; in the data active means potentiation above about 30%
Each line names hits and unclear results; the compound was inactive in the other large screens. Unless noted, no stated cut-off is given here; in the data, active means activation above about 30%; inactive means the rest.

O=C1c2ccccc2C(Nc2ccccc2F)N1c1cccnc1 (stereo unspecified)	D1 antagonist -35 (no result: D1 PAM)
COc1ccc(COC(=O)CCS(=O)(=O)c2ccc(C)cc2)cc1F	none
Cc1cccc(OCC(=O)Nc2ccc3c(c2)nc2n3CCOC2)c1	none
CCCn1c(N2CCN(C)CC2)nc2c1c(=O)[nH]c(=O)n2C	D1 antagonist -31
O=C(CSc1ccccn1)Nc1ccc(Cl)c([N+](=O)[O-])c1	D1 antagonist -34
COc1ccc(NC(=O)CSC2=NCCN2)cc1	D1 antagonist -30
CSc1ccc(CCNC(=O)CCCn2nc(C)c3sc4ccccc4c3c2=O)cc1	D1 antagonist -69
Cc1ccc(S(=O)(=O)N2CCOCC2)cc1NC(=O)CSc1ccc(Cl)cc1	none
CC(C)(C)c1ccc(OCc2ccc(C(=O)Nc3cccnc3)o2)cc1	TRHR enhancer 38
CC(C)(C#CC(O)(c1ccccc1)c1ccccc1)N1CCCC1	D1 antagonist -71
COc1ccc(Cl)cc1NC(=O)CN(C)C(=O)Cc1n[nH]c(=O)c2ccccc12	none
C#CCOCCOCCOCCNc1nc(N2CCN(C(=O)CCCCCCCCCCNC(=O)Cn3cc(CCCCCN)nn3)CC2)nc(N2CCN(C(=O)CCCCCCCCCCNC(=O)[C@@H](CCC(=O)O)n3cc(CCCCCN)nn3)CC2)n1	D1 agonist 39.0
COc1cc(C2C(=O)N(C3CCCCCC3)CC(=O)N2CCc2ccccc2)ccc1OC(C)C (stereo unspecified)	none
CC(C)Cn1c(-c2ccc(Br)cc2)c[nH]c1=S	D1 agonist 43
COc1ccc(/C=N\NC(=O)c2ccc(-c3ccccc3)cc2)c(OC)c1OC	TRHR enhancer 30.2
O=C1CCN(Cc2ccc(O)cc2)CCN1[C@H](CO)c1ccccc1	none
NS(=O)(=O)c1ccc(CCNC(=O)CCNS(=O)(=O)c2ccccc2C(F)(F)F)cc1	none
O=C1c2ccccc2S(=O)(=O)N1CC1CC(c2ccc(Cl)cc2)=NO1 (stereo unspecified)	D1 antagonist -34.4
CC(=O)Nc1ccc(NC(=O)c2ccc(C3SCC(=O)N3CCc3ccccc3)cc2)cc1 (stereo unspecified)	D1 antagonist -52
Clc1cccc(-n2cc(-c3ccccc3)c3c(N4CCCCC4)ncnc32)c1	none
Cc1nnc(NC(=O)CSc2nnc(CC(=O)Nc3ccccc3C)n2C)s1	none
COc1cc2c(cc1OC)CN(C(=O)c1cccc(S(=O)(=O)N3CCc4ccccc43)c1)CC2	D1 antagonist -34
O=C(NCc1ccccc1)c1nc(S(=O)(=O)Cc2ccccc2)ncc1Cl	D1 antagonist -41
Cc1cc(C)c(C(=O)C(C)OC(=O)c2ccc(Cl)nc2)cc1C (stereo unspecified)	none
COc1cccc(C(=O)c2cn(CC(=O)NCc3ccccc3Cl)c3nc(C)ccc3c2=O)c1	none
CC(C)CN(CC(C)C)S(=O)(=O)N1CCC(C(=O)NC2CCCCCCC2)CC1	D1 antagonist -36
Cc1cccc(Cc2ccc(Cl)nn2)c1	D1 antagonist -38
CCCCCn1c(CN2CCN(c3cccc(Cl)c3)CC2)nc2c1c(=O)n(C)c(=O)n2C	none
Cc1cccc2c1N(Cc1ccccc1OCCC(C)C)C(=O)C2=O	none
O=C(NCCCN1CCN(c2ccc(F)cc2)CC1)C1COc2ccccc2C1 (stereo unspecified)	none
Cc1nc(C)c(-c2csc(Nc3ccc(F)cc3)n2)s1	D1 antagonist -38
Cc1ccc(C(=O)CCC(=O)OCC(=O)N(C)c2c(N)n(Cc3ccccc3)c(=O)[nH]c2=O)cc1	none
CCCC(=O)OCC(=O)NCc1ccc(Cl)cc1	none
COC(=O)c1[nH]c2ccc(C)cc2c1NC(=O)c1ccccc1[N+](=O)[O-]	D1 antagonist -36
COc1ccc(C(=O)NCc2cc(C)nc3ccccc23)cc1	none
Cc1cc(C(F)F)n2nc(C(=O)Nc3cccc(C(F)(F)F)c3)nc2n1	D1 antagonist -40
COc1ccc(OC(C)c2nc3ccccc3[nH]2)cc1 (stereo unspecified)	D1 antagonist -33
COc1ccccc1-c1noc(-c2ccc(NCCc3ccccc3)c([N+](=O)[O-])c2)n1	none
CC(=O)N1CCCc2cc(S(=O)(=O)NCCC3=CCCCC3)ccc21	D1 antagonist -30
CC(C)(C)N=C1NC(=NC(C)(C)C)c2ccccc21	D1 antagonist -40.9
CNC(=O)c1ccc(OC2CSC2)cc1	D1 antagonist -49
CC1CC(C)CN(c2ccc(-n3cnnn3)cc2[N+](=O)[O-])C1 (stereo unspecified)	none
CCN(CC)S(=O)(=O)c1ccc(S(=O)(=O)N2CCCC(C(=O)NC3CC3)C2)cc1 (stereo unspecified)	none
CC(=O)Cn1ncc(N2CCCCC2)c(Cl)c1=O	none
Cc1ccc(Cn2nnc3sc4c(c3c2=O)CCC(C)C4)cc1 (stereo unspecified)	none
Cn1cnc2c1c(=O)[nH]c(=O)n2Cc1ccccc1	none
O=C(NC1CCN(Cc2ccccc2)C1)c1cc(COc2ccc(F)cc2F)on1 (stereo unspecified)	TRHR enhancer 31.0
CCN(CC(=O)Nc1c(F)cccc1F)C(=O)CNC(=O)C1CCCCC1	none
O=C(c1cccc2nc3ccccc3nc12)N1CCOCC1	none
C#CCOCCOCCOCCNc1nc(N2CCN(C(=O)CCCCCCCCCCNC(=O)Cn3cc(C[C@@H](C)O)nn3)CC2)nc(N2CCN(C(=O)CCCCCCCCCCNC(=O)[C@H](CCCCN)n3cc(CCCC(=O)O)nn3)CC2)n1	none
Cc1cccc(Cn2c(=O)n3nc(-c4ccccc4)nc3c3ccccc32)c1	none
O=c1c2ccccc2[nH]c(=S)n1CCCN1CCC(Cc2ccccc2)CC1	D1 antagonist -31
CCSc1ccc2c(c1)N(CCCN1CCN(C)CC1)c1ccccc1S2	D1 antagonist -91
CCOc1ccc2ccccc2c1/C=N/n1cncn1	D1 antagonist -47
CCC(NC(=O)COC(=O)C1CC2CCCC(C1)C2=O)c1ccc(Br)cc1 (stereo unspecified)	D1 antagonist -56.2
CCOc1ccc(C2CC(=O)NC(NC(=O)c3cccc(Cl)c3)=N2)cc1 (stereo unspecified)	none
Cc1ccc(CN2c3ccccc3S(=O)(=O)c3ccccc32)cc1	none
O=c1[nH]c(=O)n(Cc2ccccc2)c2nc(-c3cccs3)n(CCO)c12	none
COc1ccc(/C=C(\NC(=O)c2ccccc2)C(=O)N2CCCCC2)cc1OC	none
O=[N+]([O-])c1ccc(NC(=S)NCCc2ccc(F)cc2)cc1	none
